Experimental data as given in PubChem BioAssay AID1159580 (chemical genetic matrix, 2015).
Out of some 5,500 compounds screened, about 2,000 (36%) were called active. Another 18% or so got no clear call; they are omitted. Cut-off read from the data, not from the text of the source: active = normalized growth mostly below about 0.91 (no sharp cut-off); inconclusive = no clear call, values can overlap the other calls; inactive = mostly above about 0.92. The list shows a part of the results.

Experiment: chemical genetic growth profiling, strain panel (AID 1159580);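 note: tested at 20 µM; growth read once vehicle control cultures reached saturation at 30 °C; 1 = growth at the plate median or of vehicle wells; lower values mean less growth of the strain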
Settings: S. cerevisiae deletion strains, growth OD
[1] = locus YAL040C, strain CLN3, hits give low values
[2] = locus YCL061C, strain MRC1 (second series), hits give low values
[3] = locus YDR363W, strain ESC2, hits give low values
[4] = locus YER002W, strain NOP16, hits give low values
[5] = locus YGR078C, strain PAC10, hits give low values
[6] = locus YJR075W, strain HOC1, hits give low values
[7] = locus YNL175C, strain NOP13, hits give low values
[8] = locus YNL197C, strain WHI3, hits give low values
[9] = locus YNL224C, strain SQS1, hits give low values
[10] = locus YOR083W, strain WHI5 (second series), hits give low values
[11] = locus YPL055C, strain LGE1, hits give low values
[12] = locus YDR150W, strain NUM1, hits give low values
[13] = locus YMR307W, strain GAS1, hits give low values
[14] = locus YNL128W, strain TEP1, hits give low values
[15] = locus YNL322C, strain KRE1, hits give low values
[16] = locus YAL013W, strain DEP1, hits give low values
[17] = locus YNL153C, strain GIM3, hits give low values
[18] = locus YHR030C, strain SLT2, hits give low values
[19] = locus YHR079C, strain IRE1, hits give low values
[20] = locus YJL095W, strain BCK1, hits give low values
[21] = locus YJR066W, strain TOR1, hits give low values
[22] = locus YLR113W, strain HOG1, hits give low values
[23] = locus YNL183C, strain NPR1, hits give low values
[24] = locus YOR231W, strain MKK1, hits give low values
[25] = locus YPL256C, strain CLN2, hits give low values

Measured: normalized growth

Nc1ncnc2c1c(-c1ccc(Oc3ccccc3)cc1)cn2C1CCCC1
inactive: [1] 0.94 | [2] 1.01 | [3] 1.02 | [4] 1.02 | [5] 0.934 | [6] 1.02 | [7] 1.01 | [8] 1.1 | [9] 0.952 | [11] 0.989
active: [10] 0.838

Nc1ncnc2c1ncn2C1CCCC1
inactive: [1] 1.01 | [12] 1 | [3] 1.02 | [4] 1.01 | locus YGR229C, strain SMI1, hits give low values 1.02 | [6] 1.04 | [13] 1.01 | [14] 1.03 | [7] 1.01 | [8] 1.01 | [9] 1.03 | [10] 1.01 | locus YPL241C, strain CIN2, hits give low values 1.01

C[C@@H]1O[C@@H](O[C@H]2C[C@@H](O)[C@]3(CO)[C@@H]4C(CC[C@]3(O)C2)[C@@]2(O)CC[C@H](C3COC(=O)C3)[C@@]2(C)C[C@H]4O)[C@H](O)[C@H](O)[C@H]1O (stereo not given in full)
inactive: [1] 0.998 | [2] 1 | [12] 0.996 | [3] 1 | [4] 0.996 | [5] 1.01 | [13] 1.01 | [7] 0.98 | [8] 1 | [9] 0.974 | [15] 1.01 | [10] 1.05 | [11] 1.01

N=C(N)SCCc1ccc(CCSC(=N)N)cc1
inactive: [16] 1.01 | [1] 1 | [2] 0.996 | [12] 1 | [3] 1.04 | [4] 0.996 | [6] 0.987 | [17] 0.964 | [7] 1 | [8] 1.03 | [9] 1.02 | [15] 1 | [10] 0.995 | [11] 1.02

CN(C)CCCSC(=N)N
inactive: [18] 0.951 | [19] 0.968 | [20] 0.963 | [21] 0.903 | [22] 0.982 | [23] 0.92 | [24] 0.966 | [25] 0.978

N=C(N)SCCN
active: locus YLR357W, strain rsc2, hits give low values 0.833
inactive: [16] 1.06 | locus YAL021C, strain ccr4, hits give low values 0.98 | locus YAL026C, strain drs2, hits give low values 1 | locus YAL030W, strain snc1, hits give low values 1.01 | [1] 1.05 | locus YBL061C, strain skt5, hits give low values 1.01 | locus YBR009C, strain hhf1, hits give low values 1 | locus YBR023C, strain chs3, hits give low values 1 | locus YBR171W, strain sec66, hits give low values 1.01 | locus YBR231C, strain swc5, hits give low values 0.992 | locus YBR279W, strain paf1, hits give low values 0.998 | locus YCL011C, strain gbp2, hits give low values 1.01 | locus YCL016C, strain dcc1, hits give low values 0.999 | [2] 0.995 | locus YCL061C, strain MRC1, hits give low values 1.01 | locus YCL069W, strain vba3, hits give low values 1.01 | locus YCR088W, strain abp1, hits give low values 1 | locus YDL005C, strain med2, hits give low values 0.997 | locus YDL040C, strain nat1, hits give low values 0.998 | locus YDR001C, strain nth1, hits give low values 1.01 | locus YDR069C, strain doa4, hits give low values 0.999 | locus YDR137W, strain rgp1, hits give low values 1 | [12] 1.02 | locus YDR159W, strain sac3, hits give low values 0.995 | locus YDR195W, strain ref2 0.941 | locus YDR297W, strain sur2, hits give low values 1.01 | locus YDR334W, strain swr1, hits give low values 1 | locus YDR335W, strain msn5, hits give low values 1 | locus YDR392W, strain spt3, hits give low values 0.856 | locus YEL003W, strain gim4, hits give low values 1.01 | locus YEL037C, strain rad23, hits give low values 0.996 | locus YEL061C, strain CIN8 (second series), hits give low values 1 | [4] 0.986 | locus YER015W, strain faa2, hits give low values 1.01 | locus YER016W, strain bim1, hits give low values 1 | locus YER111C, strain swi4, hits give low values 1 | locus YER155C, strain BEM2 (second series), hits give low values 0.985 | locus YFR010W, strain ubp6, hits give low values 1.01 | locus YGL167C, strain pmr1, hits give low values 1.01 | locus YGL173C, strain kem1, hits give low values 1 | locus YGL227W, strain vid30, hits give low values 1 | locus YGL240W, strain doc1, hits give low values 0.985 | locus YGL253W, strain hxk2, hits give low values 1.01 | [5] 0.994 | locus YHR013C, strain ard1, hits give low values 0.969 | locus YHR027C, strain rpn1, hits give low values 1.01 | [18] 1.07 | [19] 1.07 | locus YHR142W, strain chs7, hits give low values 1.01 | locus YJL092W, strain hpr5, hits give low values 0.998 | locus YJL095W, strain BCK1 (second series), hits give low values 0.998 | [20] 1.04 | locus YJL115W, strain asf1, hits give low values 0.99 | locus YJL129C, strain trk1, hits give low values 1.03 | locus YJL154C, strain vps35, hits give low values 0.997 | locus YJL164C, strain tpk1, hits give low values 1.01 | locus YJL166W, strain qcr8, hits give low values 1.01 | locus YJL187C, strain SWE1, hits give low values 1 | [21] 0.976 | [6] 1.01 | locus YKL160W, strain elf1, hits give low values 0.996 | locus YKR026C, strain gcn3, hits give low values 1 | locus YKR091W, strain srl3, hits give low values 1 | locus YLL001W, strain dnm1, hits give low values 0.999 | locus YLL026W, hits give low values 0.999 | locus YLL041C, strain sdh2, hits give low values 1 | locus YLR027C, strain aat2, hits give low values 1.01 | [22] 1.03 | locus YLR221C, strain rsa3, hits give low values 1 | locus YLR258W, strain gsy2, hits give low values 1 | locus YLR262C, strain YPT6 (second series), hits give low values 0.991 | locus YLR320W, strain mms22, hits give low values 0.997 | locus YLR342W, strain FKS1, hits give low values 1.01 | locus YLR370C, strain arc18, hits give low values 1.01 | locus YLR384C, strain iki3, hits give low values 1 | locus YML120C, strain ndi1, hits give low values 0.999 | locus YMR058W, strain fet3, hits give low values 1 | locus YMR125W, strain sto1, hits give low values 0.993 | locus YMR129W, hits give low values 1.02 | locus YMR205C, strain PFK2, hits give low values 1.01 | locus YMR231W, strain pep5, hits give low values 0.998 | locus YMR263W, strain SAP30, hits give low values 1.01 | [13] 1.02 | locus YNL071W, strain lat1, hits give low values 1 | [14] 0.987 | [17] 1 | [7] 0.991 | [23] 0.989 | [8] 0.992 | locus YNL209W, strain ssb2, hits give low values 1.01 | [9] 1.01 | locus YNL248C, strain rpa49, hits give low values 1.01 | locus YNL322C, strain KRE1 (second series), hits give low values 0.998 | locus YNR049C, strain mso1, hits give low values 1 | locus YOR001W, strain rrp6, hits give low values 0.995 | locus YOR070C, strain gyp1, hits give low values 0.989 | locus YOR080W, strain dia2, hits give low values 0.996 | [10] 0.997 | locus YOR083W, strain WHI5, hits give low values 0.995 | locus YOR106W, strain vam3, hits give low values 1.04 | [24] 1.05 | locus YOR265W, strain rbl2, hits give low values 1.01 | locus YOR270C, strain vph1, hits give low values 1.06 | locus YOR290C, strain snf2, hits give low values 0.956 | locus YPL051W, strain arl3, hits give low values 0.994 | [11] 1.01 | locus YPL078C, strain atp4, hits give low values 1.01 | locus YPL106C, strain sse1, hits give low values 1 | locus YPL240C, strain hsp82, hits give low values 1.02 | [25] 1.12
